Experiment [1] can be described thus: qHTS assay to identify small molecule antagonists of the glucocorticoid receptor (GR) signaling pathway - cell viability counter screen (AID 720693). Also: nearly all actives have a fitted effect of over 55% in size. Background: Quantitative high-throughput screening tests each substance at several concentrations.
Experiment [2] in a line: qHTS assay for identifying genotoxic compounds that show differential cytotoxicity against isogenic chicken DT40 cell lines with known DNA damage response pathways - wild type cell line (AID 743012). Also: nearly all actives have a fitted effect of over 60% in size. A digest of the protocol:
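Using parental DT40 (300 cells/well), compounds delivered in DMSO incubate 40 h at 37 C/5% CO2. CellTiter-Glo reagent then stands 30 min at room temperature, and luminescence gives cell viability.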

Experiment [3] is described as follows: qHTS assay for identifying genotoxic compounds that show differential cytotoxicity against isogenic chicken DT40 cell lines with known DNA damage response pathways - Rev3 mutant cell line (AID 743014). Also: nearly all actives have a fitted effect of over 55% in size.
Experiment [4] in a line: qHTS assay for identifying genotoxic compounds that show differential cytotoxicity against isogenic chicken DT40 cell lines with known DNA damage response pathways - Rad54/Ku70 mutant cell line (AID 743015). Also: nearly all actives have a fitted effect of over 60% in size.
A short description of experiment [5]: qHTS assay to identify small molecule antagonists of the androgen receptor (AR) signaling pathway - cell viability counter screen (AID 743033; also: nearly all actives have a fitted effect of over 45% in size).
Experiment [6] has as its target Androgen receptor (Homo sapiens) (UniProt P10275). Nature of the experiment: qHTS assay to identify small molecule agonists of the androgen receptor (AR) signaling pathway using the MDA cell line (AID 743040; also: nearly all actives have a fitted effect of over 20% in size). A digest of the protocol:
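MDA-kb2 breast carcinoma cells carrying MMTV-luciferase (responsive to AR and GR), plated 5 h then treated 16 h with compounds at 37C, 0% CO2. Read-out was ONE-Glo luminescence after 30 min at room temperature.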

Experiment [7] can be described thus: qHTS assay to identify small molecule antagonists of the androgen receptor (AR) signaling pathway using the MDA cell line - cell viability counter screen (AID 743041; also: nearly all actives have a fitted effect of over 45% in size; also: potency is read from the fitted curve at half-maximal effect). A digest of the protocol:
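MDA-kb2 AR-luc cells (MMTV-luciferase, AR/GR responsive) treated with compounds plus R1881 agonist for 16 h at 37C. CellTiter-Fluor added at 15.5 h; fluorescence read after 30 min in the same wells.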

Experiment [8] has as its target Androgen receptor (Homo sapiens) (UniProt P10275). In words: qHTS assay to identify small molecule antagonists of the androgen receptor (AR) signaling pathway using the MDA cell line (AID 743042; also: nearly all actives have a fitted effect of over 55% in size). A digest of the protocol: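 MDA-kb2 breast carcinoma cells carrying MMTV-luciferase (AR/GR responsive) were co-treated with compounds and the agonist R1881 for 16 h at 37C. Inhibition read as ONE-Glo luminescence; CellTiter-Fluor fluorescence measured in parallel for cytotoxicity.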

A short description of experiment [9]: qHTS assay to identify small molecule antagonists of the thyroid receptor (TR) signaling pathway - cell viability counter screen (AID 743064). Also: nearly all actives have a fitted effect of over 50% in size. Also: potency is read from the fitted curve at half-maximal effect. A digest of the protocol:
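Fluorescence from CellTiter-Fluor, added after 23.5 h exposure at 37 °C, reported viability of GH3.TRE-Luc cells co-treated with compound and 1 nM T3. Measured in the same wells as the luciferase TR readout.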

Experiment [10] in a line: qHTS assay to identify small molecule antagonists of the thyroid receptor (TR) signaling pathway (AID 743065). Also: series mostly up to about 70 µM; nearly all actives have a fitted effect of over 55% in size. A digest of the protocol:
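GH3.TRE-Luc rat pituitary cells (two TREs driving luciferase) were dosed with compound, then stimulated with 1 nM T3 (final) for 23.5 h at 37 C. ONE-Glo luminescence was the read-out, with CellTiter-Fluor fluorescence as the cytotoxicity counter-screen.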

In experiment [11] the test system is thyroid hormone receptor (rat, GH3 cells). In words: qHTS assay to identify small molecule agonists of the thyroid receptor (TR) signaling pathway (AID 743066; calls by dose curve).
Experiment [12] deals with Estrogen receptor (Homo sapiens) (UniProt P03372). In words: qHTS assay to identify small molecule antagonists of the estrogen receptor alpha (ER-alpha) signaling pathway (AID 743069; active = well fitted curve in the direction sought with a large enough effect in the signal ratio in the repeat runs, not every such curve was filed as active; the % refers to the signal ratio). A digest of the protocol: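 HEK293 ER-alpha-UAS-bla GripTite cells, held overnight in 2% charcoal-stripped FBS, 5,000 cells/well, preincubated 4 h, then compound plus 17beta-estradiol for 18 h at 37C. Beta-lactamase read by LiveBLAzer B/G FRET substrate, 2 h at room temperature.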

A short description of experiment [13]: qHTS assay to identify small molecule antagonists of the estrogen receptor alpha (ER-alpha) signaling pathway - cell viability counter screen (AID 743074; calls by dose curve;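 also: HEK293 cells carrying ER-alpha-UAS-bla reporter stimulated with 17beta-estradiol; nearly all actives have a fitted effect of over 45% in size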).
Experiment [14] has as its target Estrogen receptor (Homo sapiens) (UniProt P03372). In words: qHTS assay to identify small molecule agonists of the estrogen receptor alpha (ER-alpha) signaling pathway (AID 743075; calls by dose curve).
For experiment [15] the target is unchanged. In words: qHTS assay to identify small molecule agonists of the estrogen receptor alpha (ER-alpha) signaling pathway using the BG1 cell line (AID 743079). Also: nearly all actives have a fitted effect of over 20% in size.
Experiment [16] is described as follows: qHTS assay to identify small molecule antagonists of the estrogen receptor alpha (ER-alpha) signaling pathway using the BG1 cell line (AID 743080; calls by dose curve;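 also: BG1 cells stimulated with 17beta-estradiol alongside compound; series mostly up to about 70 µM; nearly all actives have a fitted effect of over 25% in size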). A digest of the protocol:
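Endogenous full-length ER-alpha in BG1-Luc-4E2 cells drives a stably integrated 4×ERE luciferase gene; compounds were tested against 17beta-estradiol over 21.5 h, with luminescence and multiplexed viability fluorescence recorded.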

Experiment [17] can be described thus: qHTS assay to identify small molecule antagonists of the estrogen receptor alpha (ER-alpha) signaling pathway using the BG1 cell line - cell viability counter screen (AID 743081).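 Also: compound given together with 17beta-estradiol as the ER stimulus; nearly all actives have a fitted effect of over 45% in size.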 Also: potency is read from the fitted curve at half-maximal effect. As to activity change, negative = cytotoxicity: series mostly up to about 70 µM.
The next experiment deals with Aromatase (Homo sapiens) (UniProt P11511). In words: qHTS assay to identify aromatase inhibitors (AID 743083).
A short description of experiment [18]: qHTS assay to identify aromatase inhibitors - cell viability counter screen (AID 743084). Also: potency is read from the fitted curve at half-maximal effect.
For experiment [19], the target named is Androgen receptor (Homo sapiens) (UniProt P10275). Nature of the experiment: qHTS assay to identify small molecule agonists of the androgen receptor (AR) signaling pathway (AID 743036; active = well fitted activation curve with a large enough effect in the signal ratio in the repeat runs, with a control signal flat, not every such curve was filed as active; the % refers to the signal ratio). A digest of the protocol:
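Fluorescence from a beta-lactamase FRET substrate served as read-out in AR-UAS-bla GripTite HEK293 cells. Cells were treated with DMSO-dissolved compounds for 16 h at 37C, then with LiveBLAzer B/G substrate for 2 h at room temperature.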

Structures are written as SMILES. Unmarked numbers belong to inactive results. Inconclusive results are not listed. More than one record can exist for a structure, and the calls need not agree. The source made the active and inactive calls. Unless noted, calls follow the shape of the dose curve; as a rule, active = well fitted curve in the direction sought with a large enough effect in the repeat runs; inconclusive = weak or mixed curves; inactive = no such curve, though single readings can be large; an effect the other way counts as inactive or inconclusive.
% is scaled to controls: 0 for no effect and ±100 for the full control effect.

Aromatase (Homo sapiens), sequence (P11511 whole entry, looked up): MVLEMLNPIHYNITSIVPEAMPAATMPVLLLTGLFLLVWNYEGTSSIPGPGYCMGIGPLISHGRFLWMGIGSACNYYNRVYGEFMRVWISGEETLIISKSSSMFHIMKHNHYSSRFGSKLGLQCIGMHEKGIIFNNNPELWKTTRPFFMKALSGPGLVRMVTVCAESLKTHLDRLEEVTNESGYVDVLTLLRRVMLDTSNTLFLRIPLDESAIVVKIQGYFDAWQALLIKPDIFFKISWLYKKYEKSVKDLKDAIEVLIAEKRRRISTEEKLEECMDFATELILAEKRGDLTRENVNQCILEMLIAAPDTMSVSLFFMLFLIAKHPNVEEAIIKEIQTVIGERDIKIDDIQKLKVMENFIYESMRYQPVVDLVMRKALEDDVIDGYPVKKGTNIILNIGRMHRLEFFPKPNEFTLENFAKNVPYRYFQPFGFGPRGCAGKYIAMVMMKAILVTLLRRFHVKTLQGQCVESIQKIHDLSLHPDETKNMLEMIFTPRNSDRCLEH
Estrogen receptor (Homo sapiens), sequence (P03372 whole entry, looked up): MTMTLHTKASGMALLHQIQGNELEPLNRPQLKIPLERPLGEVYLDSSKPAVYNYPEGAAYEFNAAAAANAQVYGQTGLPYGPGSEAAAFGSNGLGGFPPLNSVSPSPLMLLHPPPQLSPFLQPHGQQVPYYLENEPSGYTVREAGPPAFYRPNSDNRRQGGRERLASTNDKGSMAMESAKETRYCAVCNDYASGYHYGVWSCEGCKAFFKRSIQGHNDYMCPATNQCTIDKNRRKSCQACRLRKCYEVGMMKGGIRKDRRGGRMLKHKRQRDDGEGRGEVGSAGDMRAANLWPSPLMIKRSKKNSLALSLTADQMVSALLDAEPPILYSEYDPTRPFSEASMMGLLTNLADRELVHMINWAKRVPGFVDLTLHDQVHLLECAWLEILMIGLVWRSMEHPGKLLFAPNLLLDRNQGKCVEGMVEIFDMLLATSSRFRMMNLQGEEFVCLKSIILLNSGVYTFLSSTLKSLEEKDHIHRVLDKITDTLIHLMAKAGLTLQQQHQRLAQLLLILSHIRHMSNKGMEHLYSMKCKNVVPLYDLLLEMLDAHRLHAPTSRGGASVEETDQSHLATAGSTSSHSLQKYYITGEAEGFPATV
Androgen receptor (Homo sapiens), sequence (P10275 whole entry, looked up): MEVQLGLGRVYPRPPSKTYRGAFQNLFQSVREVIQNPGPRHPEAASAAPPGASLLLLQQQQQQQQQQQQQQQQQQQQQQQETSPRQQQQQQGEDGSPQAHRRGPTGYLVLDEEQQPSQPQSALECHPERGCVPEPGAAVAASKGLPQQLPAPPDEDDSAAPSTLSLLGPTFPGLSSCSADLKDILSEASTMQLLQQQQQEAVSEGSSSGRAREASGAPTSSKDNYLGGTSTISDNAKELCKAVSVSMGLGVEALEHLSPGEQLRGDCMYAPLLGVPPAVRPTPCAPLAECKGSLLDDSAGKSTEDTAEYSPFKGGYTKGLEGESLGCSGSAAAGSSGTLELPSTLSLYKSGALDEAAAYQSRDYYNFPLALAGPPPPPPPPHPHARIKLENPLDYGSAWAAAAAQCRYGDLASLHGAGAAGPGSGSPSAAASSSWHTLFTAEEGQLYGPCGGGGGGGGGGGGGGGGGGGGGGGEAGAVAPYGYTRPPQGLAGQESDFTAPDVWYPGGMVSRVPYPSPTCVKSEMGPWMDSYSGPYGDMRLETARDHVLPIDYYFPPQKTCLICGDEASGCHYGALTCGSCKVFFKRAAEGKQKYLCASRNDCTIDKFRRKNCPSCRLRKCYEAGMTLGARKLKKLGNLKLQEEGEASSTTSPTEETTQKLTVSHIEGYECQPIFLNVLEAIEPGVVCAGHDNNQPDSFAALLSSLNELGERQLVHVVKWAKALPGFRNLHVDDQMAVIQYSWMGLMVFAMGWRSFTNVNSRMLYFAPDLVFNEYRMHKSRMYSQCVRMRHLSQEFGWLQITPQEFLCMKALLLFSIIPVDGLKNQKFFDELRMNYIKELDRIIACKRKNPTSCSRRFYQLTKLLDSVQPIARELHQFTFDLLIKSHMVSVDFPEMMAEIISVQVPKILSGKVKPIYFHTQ

For the compound `Cc1ccc(C(=O)O)cc1[N+](=O)[O-]`, the compound was called inactive in experiment [1], in experiment [5], in [8], in experiment [11], in experiment [12] and in experiment [13]. Moreover, the outcome (in experiment [16]; with Aromatase (Homo sapiens)) was inactive. The Potency entry in experiment [2], in experiment [3], in experiment [4], in experiment [6], in experiment [7] and in experiment [9] was “inactive” throughout. The Potency result in experiment [10], in experiment [14], in experiment [15], in [17] and in experiment [18] was “inactive” each time.
Consider `CC(=O)O[C@@H]1CC2CCC1(C)C2(C)C` (stereo partly drawn), for which the result (in experiment [1]; in experiment [5]; in experiment [19]; in [8]; in experiment [13]; with Aromatase (Homo sapiens)) was inactive. The Potency result in experiment [2], in experiment [3], in [4], in experiment [6], in [7] and in experiment [9] was “inactive” in each case. The Potency result in experiment [17] and in [18] was “inactive” each time.
Take `CCC(C)OC(C)CC` (stereo not drawn): the compound was classed as inactive in experiment [1], in [5], in experiment [19], in experiment [8], in experiment [11] and in experiment [13]. Also, the call (in experiment [16]; with Aromatase (Homo sapiens)) was inactive. Also, the Potency entry in experiment [2], in experiment [3], in experiment [4], in experiment [6], in experiment [7] and in experiment [9] was “inactive” throughout. The Potency result in experiment [10], in experiment [14], in experiment [15], in experiment [17] and in experiment [18] was “inactive” throughout.
For the compound `O=C(Cn1ccnc1[N+](=O)[O-])NCc1ccccc1`, the call in experiment [1], in experiment [5], in experiment [11], in experiment [12], in experiment [13] and in experiment [16] was inactive. Further, the call in the experiment with Aromatase (Homo sapiens) was inactive. The Potency entry in experiment [2], in experiment [3], in [4], in experiment [7], in [9] and in experiment [10] was “inactive” in each case. Besides, the Potency result in [14], in experiment [15], in experiment [17] and in experiment [18] was “inactive” each time.
Regarding `CC(=O)CC(=O)Nc1ccc(C)cc1C`, the call in experiment [1], in experiment [5], in [19], in [8], in experiment [11] and in experiment [13] was inactive. Further, the compound was called inactive with Aromatase (Homo sapiens). The Potency result in experiment [2], in experiment [3], in experiment [4], in [6], in experiment [7] and in experiment [9] was “inactive” each time. For the same compound, the Potency entry in [10], in experiment [17] and in [18] was “inactive” in each case.
For the compound `CCCCC1CCC(O)CC1` (stereo not drawn), the result in experiment [1], in experiment [5], in experiment [19], in [8], in experiment [11] and in [13] was inactive. Besides, the call in the experiment with Aromatase (Homo sapiens) was inactive. In addition, the Potency entry in [2], in [3], in experiment [4], in experiment [6], in experiment [7] and in experiment [9] was “inactive” throughout. Further, the Potency result in experiment [10], in [17] and in [18] was “inactive” each time.
For `CC1(C)Cc2cccc(N)c2O1`, the compound was classed as inactive in experiment [1], in [5], in experiment [11], in experiment [12], in experiment [13] and in [16]. In addition, in the experiment with Aromatase (Homo sapiens), the outcome was inactive. For the same compound, the Potency entry in experiment [2], in [3], in experiment [4], in [7], in experiment [9] and in experiment [10] was “inactive” in each case. For the same compound, the Potency entry in experiment [14], in experiment [15], in [17] and in experiment [18] was “inactive” throughout.
For the compound `O=S(=O)(O)c1ccc2c(N=Nc3ccc(S(=O)(=O)O)c4ccccc34)c(O)c(S(=O)(=O)O)cc2c1`, the compound was classed as inactive in experiment [1], in experiment [5], in experiment [11] and in experiment [13]. For the same compound, the Potency entry in experiment [2] and in experiment [3] was “inactive” each time. Further, the activity change, negative = cytotoxicity in experiment [4] was 0.0993% [at 8.55 µM]. Also, the Potency in [7] is 22.1 µM (active); in [9] it was 21.1 µM (active); in [17] it was 9.44 µM (active); in [18], 18.8 µM (active). Further, the viability change, negative = cytotoxic in experiment [7] was -3.01% [at 8.47 µM]. In addition, the activity change, negative = cytotoxic in [9] is -5.75% [at 8.44 µM]. For the same compound, the activity, negative = inhibition in [10] was -4.92% [at 8.44 µM]; with Aromatase (Homo sapiens), -13.1% [at 8.47 µM].

These data come from PubChem BioAssay (Tox21).
